ssDAF-12 act = S. stercoralis DAF-12 nuclear receptor activators, primary screen, cell-based, luminescence, HEK293, GRIP1 co-expression, lit1-tk-luc | hit rate 1% among 370,000 | HEK293 ssDAF-12/GRIP1 lit1-tk-luc reporter; % of 3 µM dafachronic acid response | AID 652126, 2013 | activation, % at 6.8 µM;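 active = activation above the mean over all tested compounds plus 3 SD, cut at about 0.9% in these data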
hcDAF12 agonist = H. contortus DAF-12 nuclear receptor activators, primary screen, cell-based, luminescence, HEK293, lit1-tk-luc reporter. hit rate 1.4% among 370,000. HEK293 hcDAF-12 lit1-tk-luc reporter; 0% DMSO, 100% Δ7-dafachronic acid. activation, % at 6.8 µM. AID 652067, 2013;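 active = activation above the mean of all tested compounds plus 3 SD, cut at about 5.5% in these data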
DAX1 inh-1 = DAX1 (NR0B1) inhibitors on StAR promoter, primary screen, cell-based, luminescence, SF-1 (NR5A1), full-length DAX-1 | HEK293T StAR-luciferase reporter, SF-1/DAX-1 repression relief | inhibition, % at 6.8 µM | hit rate 1.1% among 370,000;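 active = inhibition above the mean over all tested compounds plus 3 SD, cut at about 3.6% in these data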;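 note: higher inhibition means more luminescence from relief of DAX-1 repression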
DAX1 inh-2 = DAX1 (NR0B1) inhibitors, primary screen, cell-based, HEK293, Gal4-DAX1, luciferase luminescence; inhibition, % at 6.75 µM; Nuclear receptor subfamily 0 group B member 1 (Homo sapiens), P51843; HEK293 Gal4-DAX1 luciferase reporter; hit rate 0.99% among 340,000;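 active = inhibition above the mean over all tested compounds plus 3 SD, cut at about 4.2% in these data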;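 note: inhibition shows as a rise in luminescence from relieved DAX1 repression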
Target sequence (P51843 207-470 limits assumed): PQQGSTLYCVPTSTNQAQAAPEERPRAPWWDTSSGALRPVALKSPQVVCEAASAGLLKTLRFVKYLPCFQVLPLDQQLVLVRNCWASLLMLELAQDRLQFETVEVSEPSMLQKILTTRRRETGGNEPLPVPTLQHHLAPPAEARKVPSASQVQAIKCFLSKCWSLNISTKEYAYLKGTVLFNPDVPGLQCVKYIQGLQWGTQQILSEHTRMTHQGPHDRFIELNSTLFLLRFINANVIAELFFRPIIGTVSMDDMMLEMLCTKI
hgDAF12 agonist = H. glycines DAF-12 receptor agonists, primary screen, cell-based, luminescence, HEK293, GAL4 fusion, UAS-luciferase; Nuclear hormone receptor DAF-12 (Heterodera glycines), GAL4 fusion; HEK293 GAL4-hgDAF12 UAS-luciferase reporter, agonist luminescence; normalized to butyrate control; activation, % at 6.8 µM; hit rate 1.8% among 370,000;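 active = activation above a cutoff set at the mean of all screened compounds plus 3 SD, cut at about 10% in these data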
Large screens that a line does not name were inactive. Compounds with a hit are over-represented: about 4.1% of the library has one in this group of screens.

O=C1c2ccccc2CCc2ccccc21	none
Cc1cccc2cc(CN(C(=O)c3cccc([N+](=O)[O-])c3)C(C)C)c(=O)[nH]c12	ssDAF-12 act 0.9
O=c1c2cc(NC(=S)N3CCCCC3)ccc2nc2n1CCCCC2	ssDAF-12 act 1.1
Cc1ccc(-c2cc3c(N=O)c4ccccc4c-3n[nH]2)cc1	none
CCn1c(SCC(=O)Nc2ccc(C(C)=O)cc2)nc2c([nH]c3ccccc32)c1=O	hcDAF12 agonist 5.8
CC(=O)Nc1ccc(/C=C/COC(C)=O)cc1C	none (no result: DAX1 inh-1, DAX1 inh-2)
O=C(c1ccccc1)N1CCC(=O)N1c1ccccc1	none
Cc1ccccc1C(=O)NC[C@@H]1CCCN2CCCC[C@H]12	DAX1 inh-2 4.5
O=C(NCc1ccccc1)C(c1ccc(-c2ccccc2)cc1)n1c(=O)c(-c2ccco2)nc2ccccc21 (stereo unspecified)	ssDAF-12 act 1.3 (no result: DAX1 inh-2)
Cc1ccc(-c2noc(C3CCCN(C(=O)c4ccccc4Br)C3)n2)o1 (stereo unspecified)	ssDAF-12 act 1.7
CCOC(=O)C(=O)Nc1ccc2c(c1)OCO2	none
COC(=O)[C@]12C[C@H](CC(=O)N3CCOCC3)C(=O)N(CCC3=CCCCC3)C1=C[C@H](C1CCCC1)O[C@@H]2C	none (no result: DAX1 inh-2)
Cc1ccc(C(=O)OCc2cc(=O)n3ccsc3n2)s1	none
CCN(C[C@H]1N[C@@](C)(C(=O)OC)[C@H]2C(=O)N(Cc3ccccc3)C(=O)[C@@H]12)C(=O)Nc1ccc(F)cc1	none
COc1ccccc1N1CCN(C(=O)c2oc3ccc(F)cc3c2C)CC1	none
CC(=O)c1sc(NC(=O)c2ccccc2)nc1-c1ccccc1	DAX1 inh-2 4.8, hgDAF12 agonist 12.2
NC(=S)Nc1nc2ccccc2[nH]c1=O	hcDAF12 agonist 5.8 (no result: DAX1 inh-2)
O=C(Cc1c[nH]c2ccccc12)OCC(=O)c1ccccc1	ssDAF-12 act 1.2
Cc1ccc(C(=O)Nc2ccc(Nc3ccccc3)cc2)c(Cl)c1	ssDAF-12 act 2.0
CCOC(=O)N/N=C\C=C\c1ccc2c(c1)OCO2	DAX1 inh-2 5.2
Cc1cc(O)ccc1Nc1cc(-c2cccc(N)c2)ncn1	none (no result: DAX1 inh-2)
CCOc1ccc(-n2c(SCC(=O)Nc3ccccc3-c3ccccc3)nnc2-c2cccs2)cc1	none (no result: DAX1 inh-2)
CC1(C)CC(=O)C2=C(C1)Nc1cc3c(cc1C2c1ccc2c(c1)OCO2)OCO3 (stereo unspecified)	DAX1 inh-2 5.3
Cc1ccc2nc(N/N=C/c3ccco3)cc(C)c2c1	hgDAF12 agonist 10.8
Brc1cccc2sc(N3CCCC3)nc12	hgDAF12 agonist 10.9
CCCN(CCC)CCNC(=O)c1cc2c(=O)n(C)c3ccccc3c2n1C	DAX1 inh-2 5.7
O=C(Cc1c[nH]c2ccccc12)Nc1nccs1	none
COC(=O)[C@@H](Cc1c[nH]c2ccccc12)NC(=O)CCC(=O)c1ccc(F)cc1	hcDAF12 agonist 5.6
Cc1nnc(SCc2cccc3ccccc23)s1	DAX1 inh-2 7.0
COc1ccc(-c2noc(CN(C)C3CCOCC3)n2)cc1	none
C[C@@H]1CCCCO[C@H](CN(C)C(=O)CCC(F)(F)F)[C@H](C)CN([C@@H](C)CO)C(=O)c2cc(NS(=O)(=O)c3ccc(Cl)cc3)ccc2O1	none (no result: DAX1 inh-2)
COc1ccc(-c2cc(-c3ccccc3)nc(Cl)n2)cc1OC	none
O=C(OCC#CCSc1nnc(-c2ccc(Br)cc2)o1)c1cccs1	ssDAF-12 act 1.0
O=C(c1cc(-c2ccc(Cl)c(Cl)c2)on1)N1CCCCCC1	none
CCC(C(=O)Nc1ccccc1N1CCCC1)c1ccccc1F (stereo unspecified)	none (no result: DAX1 inh-2)
COc1ccc(Oc2c(Cl)cnn(-c3ccc(C(C)C)c(C)c3)c2=O)cc1	none (no result: DAX1 inh-1, DAX1 inh-2)
CCSc1nnc(NC(=O)c2ccc3c(c2)OCO3)s1	none
c1coc(-c2nc3ccccc3nc2-c2ccco2)c1	none
CN(C)C(=O)C12CCC(C)(C(=O)C1Br)C2(C)C (stereo unspecified)	ssDAF-12 act 1.0
CCc1ccc(C(=O)COC(=O)c2ccc(Cl)nc2)cc1	none (no result: DAX1 inh-2)
O=c1n(Cc2ccccc2Cl)nc2n1-c1ccccc1SC2	DAX1 inh-2 4.9
Cc1ccccc1-c1nnc(SCC(=O)N2CCCC2)o1	hgDAF12 agonist 10.6
COc1cccc(/C=N/NC(=O)CCNc2n[nH]c(=O)[nH]c2=O)c1OC	ssDAF-12 act 1.5
COc1ccc(/C=N\Nc2ccccn2)c(OC)c1	hgDAF12 agonist 11
C=CCN(Cc1ccc2c(c1)OCO2)C(C#Cc1ccccc1)c1ccccc1C(F)(F)F (stereo unspecified)	none (no result: DAX1 inh-2)
Cc1ccccc1Cn1cc(CN2[C@@H](Cc3ccccc3)COc3cc(Br)ccc3S2(=O)=O)nn1	none (no result: DAX1 inh-2)
COc1ccc(OCc2cc(C(=O)N(C)Cc3cc(C)no3)no2)c(Cl)c1	hgDAF12 agonist 12
O=C/C(=C\Nc1ccccn1)c1nc2ccccc2o1	hcDAF12 agonist 5.8
COC(=O)[C@]12C[C@H](CC(=O)NCCc3ccccc3OC)C(=O)N(CCc3ccc(OC)c(OC)c3)C1=C[C@H](COCc1ccccc1)O[C@@H]2C	none (no result: DAX1 inh-2)
CC1=NN(C(N)=S)C(=O)C1N=Nc1ccc(Cl)cc1 (stereo unspecified)	hgDAF12 agonist 11.3
CCCCC(=O)Nc1cc(C)c(NC(=O)c2cccs2)cn1	none
O=C(NCCc1c[nH]c2ccccc12)c1cccc(S(=O)(=O)Nc2ccccc2Cl)c1	ssDAF-12 act 1.1, hcDAF12 agonist 6.0
c1ccc(CNc2nc3ccccc3[nH]2)cc1	none
COc1ccc(-c2coc3cc(OC(C)=O)ccc3c2=S)cc1	DAX1 inh-2 4.5, hgDAF12 agonist 11.1
OC[C@H]1O[C@@H](c2nc(-c3cccc4ccccc34)no2)[C@H](O)[C@@H]1O	hgDAF12 agonist 13 (no result: DAX1 inh-2)
O=C(Nc1ccccc1)c1cc([N+](=O)[O-])ccc1Cl	hcDAF12 agonist 5.8
COC(=O)C1(Cc2ccc(O)cc2)OC(=O)C(O)=C1c1ccc(O)cc1 (stereo unspecified)	DAX1 inh-2 7.4
CC(C)(C)NC(=O)c1ccccc1-c1nc2ccccc2s1	ssDAF-12 act 1.6
Cc1oc2c(c1C(=O)NC(Cc1c[nH]c3ccccc13)C(=O)O)CCCC2 (stereo unspecified)	none
O=C(O)C1CC=CCC1C(=O)NCc1cn2ccccc2n1 (stereo unspecified)	ssDAF-12 act 1.1
O=C(COC(=O)c1ccco1)Nc1nc2ccc([N+](=O)[O-])cc2s1	none
Cc1ccc(Cl)cc1NC(=O)CCC(=O)O	DAX1 inh-2 5.0
CCN(CC)c1ccc(S(=O)(=O)N2CCOCC2)cc1NC(=O)CSc1n[nH]c(N)n1	none
Cc1cnc(-c2nc3ccccc3n2C(C(=O)NC(C)(C)C)c2ccccc2)cn1 (stereo unspecified)	none (no result: DAX1 inh-2)
CSCc1cc(C(=O)NC2CC2)c(N)s1	none (no result: DAX1 inh-2)

Source: PubChem BioAssay
